Results: PubChem BioAssay AID2501 (Southern Research Specialized Biocontainment Screening …, 2010)
About 1,200 (55%) of roughly 2,200 compounds were called active. Cut-off not given; nearly all actives show IC50 up to about 92 µM. So high a share suggests a set chosen from earlier hits. The list shows a part of the results.

assay: counter assay for TAg ATPase ADP read-out – biochemical, ADP-Hunter, fluorescence, counter-screen (AID 2501); settings: series mostly up to 100 µM; inhibition: at the top concentration;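 further: purified T antigen ATPase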;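 on inhibition: 0% = enzyme with vehicle and 100% = reference inhibitor wells; higher means more inhibition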

SMILES	IC50	inhibition
O=c1c(-c2ccc(O)cc2)coc2cc(OC3OC(CO)C(O)C(O)C3O)ccc12 (centres undefined)	12.9 µM (active)	–
Cc1ccc([C@@H]2[C@@H]3C(=O)N(c4ccccc4)C(=O)[C@@H]3[C@]3(C)C(=O)N(Cc4ccccn4)CC(=O)N23)o1	–	-36.8% (inactive)
Cc1ccc(CNc2ccc3c(c2)ncn3C(C)C)cc1	12.7 µM (active)	–
Nc1n[nH]c(=S)n1/N=C1/C(=O)Nc2ccccc21	9.5 µM (active)	–
Oc1ccc(/C=N/Nc2cc(N3CCOCC3)nc(N3CCOCC3)n2)cc1O	4.67 µM (active)	–
C(=Nc1ccc(Nc2ccccc2)cc1)c1ccc2ccccc2c1	6.4 µM (active)	–
COc1cc(/C(C)=N/NC(=O)CSc2nc3ccccc3[nH]2)ccc1O	6.48 µM (active)	–
Oc1ccc(/C=N/Nc2ccc(Cl)nn2)cc1O	8.65 µM (active)	–
COc1cc(/C=C2\N=C3CCCCCN3C2=O)ccc1O	3.83 µM (active)	–
CC(C)c1ccc(CNc2nnnn2C)cc1	–	-26.9% (inactive)
CCCSc1nc(O)c(C(c2ccc(OC)c(O)c2)c2c(O)nc(SCCC)n(C)c2=O)c(=O)n1C	–	-8.35% (inactive)
O=[N+]([O-])/C=C\c1ccc(N2CCOCC2)cc1	–	-8.52% (inactive)
CCNC(=O)NC(=O)C(C)OC(=O)c1cc(S(=O)(=O)N2CCCCCC2)ccc1OC (centres undefined)	–	8.91% (inactive)
CCCCCCNC(=O)N[C@H](C(=O)NCCC[C@H]1CN2C(=NC[C@H]2C)N1CCC(c1ccccc1)c1ccccc1)C(C)O (some centres undefined)	–	3.98% (inactive)
CNC(=O)c1ccc(-c2sc3nc(N4CCOCC4)c4c(c3c2N)CC(C)(C)OC4)o1	3.18 µM (active)	–
COC(=O)CN(c1ccccc1F)S(=O)(=O)c1ccccc1	–	-8.97% [at 50 µM] (inactive)
CC(=O)c1cc2c(O)c(O)ccc2o1	7.04 µM (active)	–
O=c1[nH]ncc(N/N=C\c2ccc(O)cc2O)c1Cl	6.23 µM (active)	–
CCn1c(SCC(=O)Nc2ccc(N(C)C)cc2)nnc1C1CC1	5.16 µM (active)	–
CCOc1ccc(NCc2cccn2-c2nnc(N3CCC(C(=O)NCCCN4CCCCC4C)CC3)s2)cc1 (centres undefined)	6.99 µM (active)	–
COc1cc(CNc2ccc(N3CCCCC3)cc2)ccc1OCC(=O)NC(C)(C)C	4.51 µM (active)	–
CCC[C@@H]1CCCO[C@@](C(=O)NCc2ccc(S(C)(=O)=O)cc2)(C(F)(F)F)C1	–	8.24% (inactive)

SMILES	IC50	inhibition
O=C(/C=C/c1cccc(Cl)c1)c1ccc([N+](=O)[O-])o1	–	-11.4% (inactive)
Cc1ccc(CNC(=O)/C=C/c2ccc(S(=O)(=O)NCc3ccco3)cc2)cc1	–	-32.3% (inactive)
COC1=C(Nc2ccc(O)cc2)C(=O)c2ccccc2C1=O	5.25 µM (active)	–
O=C(Nc1ccc(O)cc1)/C(=C\c1ccncc1)NC(=O)c1ccccc1	10.7 µM (active)	–
Cc1c(C)n(Cc2ccccc2)c2ncnc(NN)c12	–	-100% (inactive)
COc1cc(/C=C/C(=O)OCC(=O)Nc2ccc(S(N)(=O)=O)cc2)ccc1O	12.2 µM (active)	–
CCOC(=O)c1c(C)[nH]c(C(=O)OCC(=O)Nc2cc(Cl)ccc2OC)c1C	–	-25.2% (inactive)
COc1cc(/C=C2\SC(=S)N(NS(=O)(=O)c3ccc(C)cc3)C2=O)ccc1O	8.48 µM (active)	–
O=C(NCc1ccco1)/C(=C/c1ccc(C(F)(F)F)cc1)c1nc2ccccc2[nH]1	–	-8.13% (inactive)
Cc1ccsc1/C=N/n1c(-c2cccnc2)n[nH]c1=S	25 µM (active)	–
Cc1c(CCC(=O)NCCCC(=O)O)c(=O)oc2cc3oc4c(c3cc12)CCCC4	–	-7.81% (inactive)
Oc1cccc2cnccc12	5.53 µM (active)	–
O=c1cc(CSc2ccc(Cl)cc2)[nH]c2[nH]n(-c3ccccc3)c(=O)c12	16.2 µM (active)	–
CCOc1cc(/C=N\NC(=O)CC(=O)NCCc2ccccc2)ccc1O	4.71 µM (active)	–
OCCC1CN(Cc2cccn2-c2ncccn2)CCN1CCc1ccccc1 (centres undefined)	–	-12.1% (inactive)
COC(=O)CSc1nnc(CNc2ccc(OC)cc2)n1C	19.3 µM (active)	–
O=c1c2ccccc2sn1-c1nccs1	14.1 µM (active)	–
C[C@@H]1O[C@@H](OC2C(O)C(OCCc3ccc(O)c(O)c3)OC(CO)C2OC(=O)/C=C/c2ccc(O)c(O)c2)[C@H](O)[C@H](O)[C@H]1O (some centres undefined)	6.02 µM (active)	–
CCCc1cc(=O)oc2cc(C)c(CN3CCCC3)c(O)c12	–	-145% (inactive)
CCOc1ccccc1NC(=O)NC(C)c1ccncc1 (centres undefined)	–	14.3% (inactive)
Cc1ccc(S(=O)(=O)N2[C@@H](c3ccc(Cl)cc3)C(C(=O)O)=CC[C@H]2c2ccc(Cl)cc2)cc1	–	-14.6% (inactive)
O=C(NNC(=O)c1ccccc1-n1cccc1)c1ccc(Cl)cc1Cl	–	-18% (inactive)

SMILES	IC50	inhibition
NC1=NC(=O)S/C1=C\c1ccc(O)cc1	3.6 µM (active)	–
Nc1ccc(-c2nc3cc(N)ccc3n2CCO)cc1	9.16 µM (active)	–
CCOc1cc(/C=C2/N=C(C)C(C(=O)OC)=C2O)ccc1O	3.91 µM (active)	–
O=C(NC(=S)Nc1ccc(O)cc1)c1ccccc1Cl	2.31 µM (active)	–
COCCn1nnnc1C(c1cc2cc(OC)c(OC)cc2[nH]c1=O)N1CCN(c2ccc(O)cc2)CC1 (centres undefined)	8.81 µM (active)	–
Cc1cnc(C(=O)Nc2ccc(S(=O)(=O)NCC(C)C)cc2)cn1	–	3.46% (inactive)
c1cncc(CNc2ccc3c(c2)OCO3)c1	7.3 µM (active)	–
O=C(CSc1nnc(CNC(=O)c2ccco2)o1)Nc1ccccc1C(F)(F)F	–	-0.42% (inactive)
O=C(CSc1nc2ccccc2o1)N/N=C/c1ccc(O)c(O)c1	7.74 µM (active)	–
O=C(O)CC(C(=O)O)n1nc(-c2ccccc2)cc1-c1ccccc1 (centres undefined)	–	-0.27% (inactive)
O=c1[nH]c2ccccc2n2c(-c3ccccc3)nnc12	–	-46.4% (inactive)
COc1ccc(/C=N/NC(=O)c2ccc(Br)cc2)cc1CN1CCOCC1	13 µM (active)	–
COc1ccccc1NC(=O)Oc1ccc(NC(=O)c2ccco2)cc1	3.94 µM (active)	–
O=c1[nH]c(=S)[nH]c2[nH]c(=S)[nH]c12	52.7 µM (active)	–
Cc1ccc2cc3c(N)[nH]nc3nc2c1	6.56 µM (active)	–
CCOc1ccccc1NC(=O)COC(=O)c1cccc(-c2ccc(OC(C)=O)cc2)c1	–	24.5% (inactive)
COc1cc(/C=C(\C#N)C(=O)N2CCCCC2)ccc1O	5.73 µM (active)	–
Cc1cc(-c2nc3c4c5c(sc4[nH]c(=O)n3n2)CCC5)c(C)o1	–	29.2% (inactive)
Cc1ccc(CN2CCN(Cc3cn[nH]c3-c3cccc(F)c3)CC2CCO)o1 (centres undefined)	–	6.69% (inactive)
CCS(=O)(=O)N1CCC(C(=O)NCCN2CCOCC2)CC1	–	20.6% [at 50 µM] (inactive)
